Five compounds from PubChem BioAssay can be followed below.

Structures are written as SMILES. Results filed as inconclusive are left out. Calls of active or inactive are those of the source. Cut-off read from the data, not from the text of the source, unless noted: active = percent of DMSO control GFP below about 86%; inactive = the rest, inconclusive results apart.

Assay [1] in a line: yeast TOR pathway RPL19A-GFP modulators, primary screen, cell-based, S. cerevisiae, multiplex flow cytometry (AID 1862).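 Note: lower values mimic rapamycin by blocking the RPL19A rise seen in DMSO cells.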 To be noted: S. cerevisiae RPL19A-GFP strain, flow cytometry fluorescence, 3 h; at 10 µM; stronger effect = lower value.
Assay [2] is described as follows: modulators of MEP2-GFP levels in yeast, primary screen, S. cerevisiae, multiplex flow cytometry (AID 1867;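 active = GFP response, as percent of the DMSO control, above the screen-wide mean plus 3 SD, about 139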;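 note: median GFP channel fluorescence of barcode-gated MEP2-GFP cells measured by flow cytometry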). The note with it: S. cerevisiae MEP2-GFP strain, 3 h, at 10 µM, stronger effect = higher value, 100% means same as DMSO wells. On the technique in general: A flow cytometer gives signals particle by particle.
The nature of assay [3]: modulators of CIT2-GFP expression in yeast, primary screen, S. cerevisiae, GFP fusion, multiplex flow cytometry (AID 1870;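 active = percent response above a set limit, the screen-wide mean plus 3 SD, cut at about 130% in these data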;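 note: barcoded CIT2-GFP strain pooled with four other GFP strains with rapamycin as positive control; median GFP fluorescence per well over plate mean of DMSO wells so 100% = DMSO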). To be noted: 3 h, at 10 µM, stronger effect = higher value.
Assay [4] in a line: modulators of LAP4-GFP expression in yeast, primary screen, S. cerevisiae, multiplex flow cytometry (AID 1873;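 active = GFP signal, as percent of the solvent control, above the screen mean plus 3 SD, about 149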). To be noted: 3 h, at 10 µM, stronger effect = higher value.
The nature of assay [5]: modulators of AGP1-GFP expression in yeast TOR pathway, primary screen, cell-based, multiplex flow cytometry, S. cerevisiae (AID 1887;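 active = GFP signal above the screen-wide mean plus 3 SD, that is over about 124.5% of the solvent control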;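 note: AGP1-GFP fusion strain of S. cerevisiae within a five-strain barcoded multiplex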). The note with it: 3 h, at 10 µM, stronger effect = higher value.
Assay [6] is described as follows: inhibitors of CD8+ T cell-vesicle binding, pilot screen, LFA-1/ICAM-1 modulator project, MLPCN validation set, flow cytometry (AID 2523;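 active = response below a set limit, under 55% cells CD8-positive and vesicle-bound, and CD8 cells' 90th-percentile brightness under 279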;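 for vesicle binding response: mean PE anti-B7-1 fluorescence of CD8+ cells relative to row control; 100% = QL9-loaded vesicles with DMSO vehicle in the same plate row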). To be noted: 2C mouse CD8+ T cells, at 7 µM, stronger effect = lower value; double positive events: measured here: CD8+/vesicle+ event percentage.
In assay [7] the target is Integrin beta-1 (Homo sapiens) + Integrin alpha-4 (Homo sapiens) (UniProt P13612+P05556). Kind of assay: inhibition of HUTS-21 binding to VLA-4, pilot screen, VLA-4 allosteric modulator project, U937 cells, HUTS-21 mAb, flow cytometry, validation set (AID 2674;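 active = inhibition above 50%, about 3 SD of the validation set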;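 note: antibody binding induced by the VLA-4 ligand LDV present at three times its Kd; 0% = LDV ligand with antibody and no compound and 100% = antibody without LDV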). The note with it: HUTS-21 LIBS mAb binding, at 6.7 µM, stronger effect = higher value, binding induced by LDV ligand.
Assay [8] in a line: superoxide lowering in aged yeast cells, pilot screen, validation compound set (AID 2706;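 active = superoxide response below 65% of plate, a cut near 3 SD across the whole screen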;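 note: yeast exposed to compound for one week at 30 degrees C before staining; 100% = mean of all compound wells on the same plate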). The note with it: S. cerevisiae aging, superoxide DHE fluorescence; at 10 µM; stronger effect = lower value.
The target of assay [9] is Beta-adrenergic receptor kinase 1 (Homo sapiens) (UniProt P25098). Kind of assay: GRK2 binders displacing RNA aptamer, biochemical, validation, human GRK2, bead flow cytometry (AID 488806;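 active = aptamer binding inhibition above 30%, about 3 SD of noise from non-fluorescent compounds; inactive = inhibition at or below 30%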). The note with it: bead-bound GRK2, FAM-aptamer displacement, at 10 µM, stronger effect = higher value.
Assay [10] has as its target Beta-2 adrenergic receptor (Homo sapiens) (UniProt P07550). Kind of assay: beta2AR agonists driving receptor internalization, pilot screen, cell-based, FAP fluorogen, flow cytometry, validation set (AID 504459;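 active = percent response above 42, roughly 3 SD of non-fluorescent test compounds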;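 note: agonist-driven loss of surface beta2AR via internalization measured by FAP dye flow cytometry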). To be noted: Am2.2-beta2AR cells, FAP surface receptor flow cytometry; at 10 µM; stronger effect = higher value.
The target of assay [11] is AP-2 complex subunit beta (Homo sapiens) (UniProt P63010). Kind of assay: inhibitors of arrestin peptide binding to AP2, pilot screen, biochemical, validation set, GST-AP2 beads, flow cytometry (AID 504541;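 active = inhibition above 54%, about 3 SD of non-fluorescent compounds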;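 note: AP2 carries R879A mutation and is captured from E. coli lysate; bead-bound FITC arrestin peptide fluorescence measuring arrestin peptide binding to AP2; 0% = DMSO wells and 100% = excess unlabeled arrestin peptide control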). To be noted: FITC arrestin peptide, at 10 µM, stronger effect = higher value, AP2 beta2 appendage fragment, R879A mutant.
Assay [12] is described as follows: yeast V-ATPase proton transport modulators, S. cerevisiae, pHLuorin, HTS validation (AID 504600; in the data active = response above about 15%;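 note: plate controls were DMSO for no effect and reference compound for full effect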). The note with it: S. cerevisiae pHLuorin cytosolic pH, at 10 µM, stronger effect = higher value.
Assay [13] deals with anti-desmoglein-3 scFv antibody binding to human DSG3. Kind of assay: inhibitors of anti-DSG3 scFv binding to DSG3, pilot screen, biochemical, validation compound set, bead-based, flow cytometry (AID 588368;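 active = binding below the plate cutoff, the plate median minus 3 SD, with a reading above zero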;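 note: signal is the median channel fluorescence of bead-bound GFP antibody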). To be noted: Protein G beads, DSG3-Fc, scFv-GFP binding, at 10 µM, stronger effect = lower value.
A short description of assay [14]: inhibitors of fungal efflux pumps CDR1, CDR2, MDR1, pilot screen, validation compound set, multiplex, phenotypic (AID 588506;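 active = efflux inhibition above 0.42, the validation set average plus 4 SD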;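 note: Nile Red retained in cells so higher fluorescence means more efflux inhibition; 0 = negative control wells and 1 = enniatin B 25 µM full block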). To be noted: S. cerevisiae pump-expressing triplex, Nile Red efflux flow cytometry; at 10 µM; stronger effect = higher value; the pumps come from Candida albicans.
In assay [15] the target is ATP-binding cassette sub-family B member 6 (Homo sapiens) (UniProt Q9NP58). Kind of assay: ABCB6 transporter inhibitors, pilot screen, K562-ABCB6 cells, flow cytometry, validation set (AID 588550;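 active = inhibition above the screen-wide mean plus 3 SD, about 51%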;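 note: 0% = DMSO wells and 100% = benzethonium chloride 70 µM positive control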). The note with it: K562-ABCB6 porphyrin accumulation, 1 h, at 10 µM, stronger effect = higher value.
Assay [16] in a line: promoters of myeloid differentiation in arrested cells, primary screen, cell-based, GFP/MAC1 double positive, flow cytometry, validation set (AID 588685;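 active = differentiation response of at least 50%, scaled between solvent and reference control, from cells with both markers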;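 note: compound exposure lasts four days before antibody staining and flow analysis; 0% = DMSO wells and 100% = 5 µM fulvestrant positive control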). To be noted: ER-HoxA9 marrow cells, stronger effect = higher value, normalized: vehicle 0, fulvestrant 100.

Chain of Beta-2 adrenergic receptor (Homo sapiens) (P07550 whole entry, looked up): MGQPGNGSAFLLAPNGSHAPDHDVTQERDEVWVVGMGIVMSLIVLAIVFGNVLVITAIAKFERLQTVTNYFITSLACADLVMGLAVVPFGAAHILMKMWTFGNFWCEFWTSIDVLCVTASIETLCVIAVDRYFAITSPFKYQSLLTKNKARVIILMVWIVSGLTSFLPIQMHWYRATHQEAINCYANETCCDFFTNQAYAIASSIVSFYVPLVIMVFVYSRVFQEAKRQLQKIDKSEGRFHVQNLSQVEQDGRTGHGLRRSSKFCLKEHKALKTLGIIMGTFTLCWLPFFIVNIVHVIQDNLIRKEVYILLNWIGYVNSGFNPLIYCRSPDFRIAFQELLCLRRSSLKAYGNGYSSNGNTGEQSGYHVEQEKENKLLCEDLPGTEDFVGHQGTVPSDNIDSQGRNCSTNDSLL
Chain of Beta-adrenergic receptor kinase 1 (Homo sapiens) (P25098 whole entry, looked up): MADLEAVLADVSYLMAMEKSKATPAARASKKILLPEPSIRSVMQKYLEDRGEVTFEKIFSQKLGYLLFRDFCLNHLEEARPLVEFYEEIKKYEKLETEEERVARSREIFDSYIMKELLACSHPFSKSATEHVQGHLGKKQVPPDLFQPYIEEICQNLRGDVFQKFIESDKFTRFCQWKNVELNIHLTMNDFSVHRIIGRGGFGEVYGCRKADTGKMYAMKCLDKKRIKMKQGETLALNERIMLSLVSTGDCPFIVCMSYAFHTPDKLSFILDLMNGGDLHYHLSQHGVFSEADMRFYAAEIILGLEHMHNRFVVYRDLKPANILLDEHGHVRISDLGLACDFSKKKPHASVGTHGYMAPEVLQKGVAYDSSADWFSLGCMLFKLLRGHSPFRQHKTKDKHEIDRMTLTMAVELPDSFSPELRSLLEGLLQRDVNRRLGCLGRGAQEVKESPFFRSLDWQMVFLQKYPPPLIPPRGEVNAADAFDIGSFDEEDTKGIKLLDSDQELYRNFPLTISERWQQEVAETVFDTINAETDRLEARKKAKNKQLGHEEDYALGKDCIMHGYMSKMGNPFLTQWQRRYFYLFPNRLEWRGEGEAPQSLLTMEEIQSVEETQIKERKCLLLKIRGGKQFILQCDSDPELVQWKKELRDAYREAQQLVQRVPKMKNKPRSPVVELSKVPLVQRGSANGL
Chain of ATP-binding cassette sub-family B member 6 (Homo sapiens) (Q9NP58 whole entry, looked up): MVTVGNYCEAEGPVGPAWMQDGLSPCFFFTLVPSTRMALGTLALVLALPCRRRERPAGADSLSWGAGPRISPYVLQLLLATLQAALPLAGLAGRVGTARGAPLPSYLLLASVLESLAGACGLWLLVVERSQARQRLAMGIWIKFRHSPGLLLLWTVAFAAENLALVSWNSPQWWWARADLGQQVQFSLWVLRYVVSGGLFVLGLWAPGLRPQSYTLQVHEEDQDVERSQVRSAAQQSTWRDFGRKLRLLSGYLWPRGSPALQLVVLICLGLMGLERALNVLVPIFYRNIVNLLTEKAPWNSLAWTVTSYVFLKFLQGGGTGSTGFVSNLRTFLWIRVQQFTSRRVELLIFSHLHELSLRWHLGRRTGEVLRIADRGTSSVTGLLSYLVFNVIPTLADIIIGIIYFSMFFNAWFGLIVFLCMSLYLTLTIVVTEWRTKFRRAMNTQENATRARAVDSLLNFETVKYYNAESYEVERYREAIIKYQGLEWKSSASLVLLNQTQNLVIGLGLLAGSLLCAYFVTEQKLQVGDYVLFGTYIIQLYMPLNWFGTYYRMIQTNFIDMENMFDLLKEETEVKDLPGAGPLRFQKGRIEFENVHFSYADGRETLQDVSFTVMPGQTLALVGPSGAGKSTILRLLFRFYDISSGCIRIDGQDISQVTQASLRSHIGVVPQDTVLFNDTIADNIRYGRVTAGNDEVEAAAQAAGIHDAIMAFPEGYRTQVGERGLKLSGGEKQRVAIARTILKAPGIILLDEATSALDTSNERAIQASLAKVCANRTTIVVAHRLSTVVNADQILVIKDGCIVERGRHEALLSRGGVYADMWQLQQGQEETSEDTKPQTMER
Chain of AP-2 complex subunit beta (Homo sapiens) (P63010 whole entry, looked up, the tested form may be a part, one chain of several): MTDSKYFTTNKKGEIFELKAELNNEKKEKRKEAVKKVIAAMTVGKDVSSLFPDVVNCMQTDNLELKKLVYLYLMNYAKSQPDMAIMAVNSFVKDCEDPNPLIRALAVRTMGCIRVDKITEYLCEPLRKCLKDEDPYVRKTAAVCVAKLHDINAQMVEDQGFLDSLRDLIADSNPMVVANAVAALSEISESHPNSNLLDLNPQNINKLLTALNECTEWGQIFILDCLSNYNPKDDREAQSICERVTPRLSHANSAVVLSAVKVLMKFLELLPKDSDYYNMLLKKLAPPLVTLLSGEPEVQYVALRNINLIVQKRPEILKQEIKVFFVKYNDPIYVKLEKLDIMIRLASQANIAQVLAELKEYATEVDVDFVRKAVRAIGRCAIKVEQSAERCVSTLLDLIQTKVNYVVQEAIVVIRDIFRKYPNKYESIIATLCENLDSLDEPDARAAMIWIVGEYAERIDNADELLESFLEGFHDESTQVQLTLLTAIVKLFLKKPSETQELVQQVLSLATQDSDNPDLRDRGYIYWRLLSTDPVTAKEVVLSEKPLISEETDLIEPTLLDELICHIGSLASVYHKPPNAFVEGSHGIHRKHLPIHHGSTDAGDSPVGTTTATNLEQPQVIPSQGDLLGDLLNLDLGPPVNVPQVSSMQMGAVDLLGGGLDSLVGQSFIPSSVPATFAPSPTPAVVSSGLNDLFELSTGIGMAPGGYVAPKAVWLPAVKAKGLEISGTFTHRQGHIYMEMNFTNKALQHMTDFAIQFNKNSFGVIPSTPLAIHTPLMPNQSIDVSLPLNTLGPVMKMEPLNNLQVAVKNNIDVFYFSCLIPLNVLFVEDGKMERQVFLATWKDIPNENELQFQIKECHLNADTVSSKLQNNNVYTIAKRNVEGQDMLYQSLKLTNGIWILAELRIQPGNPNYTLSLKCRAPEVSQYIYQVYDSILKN
Chain of Integrin beta-1 (Homo sapiens) + Integrin alpha-4 (Homo sapiens) (P05556 whole entry, looked up): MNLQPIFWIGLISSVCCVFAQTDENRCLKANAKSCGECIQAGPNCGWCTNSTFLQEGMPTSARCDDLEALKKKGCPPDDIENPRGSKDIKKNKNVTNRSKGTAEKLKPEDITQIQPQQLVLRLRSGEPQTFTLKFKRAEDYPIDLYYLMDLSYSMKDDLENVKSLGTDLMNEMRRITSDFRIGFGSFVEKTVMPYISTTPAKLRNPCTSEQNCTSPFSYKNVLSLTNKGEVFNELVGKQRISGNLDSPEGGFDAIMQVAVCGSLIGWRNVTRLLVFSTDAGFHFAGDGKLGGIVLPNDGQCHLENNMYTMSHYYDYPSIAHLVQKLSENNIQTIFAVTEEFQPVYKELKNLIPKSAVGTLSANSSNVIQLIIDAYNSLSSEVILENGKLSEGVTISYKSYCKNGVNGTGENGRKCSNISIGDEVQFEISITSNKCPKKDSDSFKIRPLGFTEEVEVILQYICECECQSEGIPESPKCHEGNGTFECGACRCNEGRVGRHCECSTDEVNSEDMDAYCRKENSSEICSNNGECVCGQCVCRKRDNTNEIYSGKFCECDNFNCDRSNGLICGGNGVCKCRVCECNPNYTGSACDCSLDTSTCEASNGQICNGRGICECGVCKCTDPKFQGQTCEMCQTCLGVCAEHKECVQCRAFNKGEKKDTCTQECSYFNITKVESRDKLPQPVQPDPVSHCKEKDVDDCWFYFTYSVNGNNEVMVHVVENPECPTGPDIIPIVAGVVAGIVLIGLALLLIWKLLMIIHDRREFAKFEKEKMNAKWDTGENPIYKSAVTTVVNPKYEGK
Chain of Integrin beta-1 (Homo sapiens) + Integrin alpha-4 (Homo sapiens) (P13612 whole entry, looked up): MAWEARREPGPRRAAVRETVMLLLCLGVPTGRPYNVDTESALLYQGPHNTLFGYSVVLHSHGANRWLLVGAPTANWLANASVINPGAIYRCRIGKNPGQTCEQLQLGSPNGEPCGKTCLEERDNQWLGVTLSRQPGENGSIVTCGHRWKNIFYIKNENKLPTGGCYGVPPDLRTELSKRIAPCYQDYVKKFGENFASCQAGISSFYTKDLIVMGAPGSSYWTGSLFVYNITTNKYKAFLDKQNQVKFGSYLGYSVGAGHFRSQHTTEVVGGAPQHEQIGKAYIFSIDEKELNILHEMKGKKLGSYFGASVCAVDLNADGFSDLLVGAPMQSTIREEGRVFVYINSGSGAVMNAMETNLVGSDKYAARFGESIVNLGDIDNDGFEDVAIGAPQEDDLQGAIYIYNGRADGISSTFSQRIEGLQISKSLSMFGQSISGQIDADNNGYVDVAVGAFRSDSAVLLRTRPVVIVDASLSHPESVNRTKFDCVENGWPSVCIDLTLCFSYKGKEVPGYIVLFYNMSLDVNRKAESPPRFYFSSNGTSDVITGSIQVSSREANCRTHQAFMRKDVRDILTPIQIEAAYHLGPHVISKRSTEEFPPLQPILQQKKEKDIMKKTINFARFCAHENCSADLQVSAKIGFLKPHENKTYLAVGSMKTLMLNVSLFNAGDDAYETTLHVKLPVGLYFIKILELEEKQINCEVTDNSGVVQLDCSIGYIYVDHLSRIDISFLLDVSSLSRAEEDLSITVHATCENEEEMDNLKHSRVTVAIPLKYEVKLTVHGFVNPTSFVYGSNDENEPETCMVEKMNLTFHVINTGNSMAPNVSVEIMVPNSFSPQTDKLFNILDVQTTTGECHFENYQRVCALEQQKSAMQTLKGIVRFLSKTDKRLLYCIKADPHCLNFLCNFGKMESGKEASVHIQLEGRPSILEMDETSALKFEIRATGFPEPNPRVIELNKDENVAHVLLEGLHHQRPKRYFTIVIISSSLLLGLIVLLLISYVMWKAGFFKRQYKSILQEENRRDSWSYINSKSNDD

Turning to `CCOc1cc2c3c(c1)C(C)=CC(C)(C)N3C(=O)C2=O`, in assay [1], the percent of DMSO control GFP was 95% (inactive). The GFP response vs DMSO was 111% (inactive) in [2] and 108% (inactive) in assay [4]. Also, the percent response of DMSO control in [3] was 103% (inactive). Also, the GFP response, % of DMSO in assay [5] is 102% (inactive). In addition, in assay [6], the double positive events came out at 43.2%. In [6], the vesicle binding response is 11.7% (active). The inhibition was 35.1% (inactive) in [7], 51.5% (inactive) in assay [11] and 4% (inactive) in assay [15]. Also, the superoxide response (% of plate) in [8] was 108% (inactive). The aptamer binding inhibition in assay [9] was 0% (inactive). For the same compound, the response in assay [10] was 23% (inactive); in [12] it was -5.76% (inactive). Besides, the binding (% of control) in assay [13] was 101% (inactive). Besides, the efflux inhibition (fraction of control) in assay [14] was -0.13 (inactive). The differentiation response in [16] is -0.8% (inactive).

Consider `CC/C(=C(\c1ccc(O)cc1)c1ccc(OCCN(C)C)cc1)c1ccccc1`, for which, in assay [1], the percent of DMSO control GFP is 107% (inactive). Also, the GFP response vs DMSO in assay [2] was 108% (inactive); in assay [4], 99.1% (inactive). Besides, the percent response of DMSO control in [3] is 109% (inactive). In addition, the GFP response, % of DMSO in assay [5] was 114% (inactive). The double positive events in [6] is 62.9%. In addition, in [6], the vesicle binding response was 157% (inactive). Besides, the inhibition in assay [7] was 15% (inactive); in assay [11], 42.2% (inactive); in assay [15], 21% (inactive). Further, in [8], the superoxide response (% of plate) was 97.5% (inactive). In addition, the aptamer binding inhibition in assay [9] was -6% (inactive). Further, the response in [10] was 38.5% (inactive); in assay [12], -1.39% (inactive). Further, the binding (% of control) in [13] was 112% (inactive). Also, in [14], the efflux inhibition (fraction of control) was 0.29 (inactive). In addition, the differentiation response in assay [16] is -3.11% (inactive).

`CCCCCC(O)c1cccc(OCc2ccc3ccccc3n2)c1` (stereo not given): the percent of DMSO control GFP in [1] is 101% (inactive). Also, the GFP response vs DMSO in assay [2] is 97.6% (inactive); in assay [4], 130% (inactive). In addition, in [3], the percent response of DMSO control was 99% (inactive). In [5], the GFP response, % of DMSO was 109% (inactive). In [6], this compound displayed a double positive events of 65.2%. In assay [6], the vesicle binding response is 227% (inactive). Moreover, the inhibition in [7] is 22.7% (inactive); in assay [11], 6.94% (inactive); in assay [15] it was 5% (inactive). Moreover, the superoxide response (% of plate) in assay [8] is 110% (inactive). Moreover, the aptamer binding inhibition in assay [9] was 2% (inactive). For the same compound, the response in [10] was -42.6% (inactive); in [12], 1.82% (inactive). Besides, the binding (% of control) in [13] is 92.4% (inactive). For the same compound, the efflux inhibition (fraction of control) in assay [14] is 0.04 (inactive). Besides, the differentiation response in [16] was -8.93% (inactive).

As for `CC1(C)CC(CC(=O)O)(c2ccc(Cl)cc2)CCO1` (stereo not given), the percent of DMSO control GFP in assay [1] is 86% (inactive). Besides, the GFP response vs DMSO in assay [2] is 126% (inactive); in [4], 85.3% (inactive). For the same compound, the percent response of DMSO control in assay [3] was 96.6% (inactive). Also, the GFP response, % of DMSO in assay [5] is 92.8% (inactive). The compound further gave a double positive events in [6] of 61.2%. The vesicle binding response in assay [6] was 136% (inactive). Moreover, the figures for the inhibition in assay [7], in assay [11] and in [15] were -0.33% (inactive), -8.86% (inactive) and 9% (inactive), respectively. Moreover, the superoxide response (% of plate) in assay [8] was 94.5% (inactive). The aptamer binding inhibition in [9] was 3% (inactive). Besides, the response is -2.75% (inactive) in [10] and 0.57% (inactive) in assay [12]. Moreover, the binding (% of control) in assay [13] is 107% (inactive). In addition, the efflux inhibition (fraction of control) in assay [14] was -0.17 (inactive). In [16], the differentiation response was -3.28% (inactive).

Turning to `Cc1ccc2[nH]c3c(=O)n(CCc4cnc[nH]4)cnc3c2c1`, in assay [1], the percent of DMSO control GFP is 96.4% (inactive). Moreover, the GFP response vs DMSO in assay [2] is 99.7% (inactive); in assay [4], 97% (inactive). Also, in assay [3], the percent response of DMSO control is 105% (inactive). Further, the GFP response, % of DMSO in assay [5] was 103% (inactive). For the same compound, in assay [6], the double positive events was determined as 65.2%. Besides, the vesicle binding response in assay [6] is 172% (inactive). Moreover, the inhibition in assay [7] was -17.2% (inactive); in assay [11], -15.4% (inactive); in [15] it was 10% (inactive). Further, the superoxide response (% of plate) in [8] is 93.1% (inactive). In addition, the aptamer binding inhibition in assay [9] was 0% (inactive). In addition, the response is -13.6% (inactive) in assay [10] and 1.97% (inactive) in assay [12]. Moreover, the binding (% of control) in [13] was 103% (inactive). The efflux inhibition (fraction of control) in assay [14] is -0.58 (inactive). For the same compound, the differentiation response in assay [16] is -14.8% (inactive).

What is called inhibition is the change of the read-out against control, counted positive when it falls.
